Inconclusive results are not listed. Active and inactive are the calls of the source. Unless noted, calls follow the shape of the full dose curve.
How the values were obtained:
[1] = target: Bile acid receptor (Homo sapiens) (UniProt Q96RI1); assay: qHTS assay to identify small molecule antagonists of the farnesoid-X-receptor (FXR) signaling pathway (AID 743217; active = well fitted inhibition curve with a large enough effect in the signal ratio in the repeat runs, not every such curve was filed as active; the % refers to the signal ratio; also: % is scaled to controls: 0 for no effect and ±100 for the full control effect)
In short: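 Beta-lactamase reporter under UAS control in HEK 293T cells; compound exposure 16 h at 37 °C in the presence of chenodeoxycholic acid (50 uM final); signal from B/G FRET substrate after 2 h at room temperature.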

[2] = qHTS assay to identify small molecule agonists of the farnesoid-X-receptor (FXR) signaling pathway - cell viability counter screen (AID 743218; active = well fitted curve in the direction sought with a large enough effect in the repeat runs; an effect the other way counts as inactive or inconclusive; also: % is scaled to controls: 0 for no effect and ±100 for the full control effect; nearly all actives have a fitted effect of over 45% in size)
In short: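 In GeneBLAzer FXR-UAS-bla HEK 293T cells, compounds act for 16 h at 37 C. Cell viability is then scored in the reporter wells by CellTiter-Glo, 30 min at RT, luminescence.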

[3] = target: Bile acid receptor (Homo sapiens) (UniProt Q96RI1); assay: qHTS assay to identify small molecule agonists of the farnesoid-X-receptor (FXR) signaling pathway (AID 743220; active = well fitted activation curve with a large enough effect in the signal ratio in the repeat runs, not every such curve was filed as active; the % refers to the signal ratio; also: % is scaled to controls: 0 for no effect and ±100 for the full control effect)
In short: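 Beta-lactamase reporter under UAS control in GeneBLAzer FXR HEK 293T cells (5000/well) measured with LiveBLAzer FRET substrate after 2 h at room temperature. Compound exposure lasted 16 h at 37C.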

[4] = qHTS assay to identify small molecule antagonists of the farnesoid-X-receptor (FXR) signaling pathway - cell viability counter screen (AID 743221; active = well fitted cell-killing curve with a large enough effect in the repeat runs, not every such curve was filed as active; also: % is scaled to controls: 0 for no effect and ±100 for the full control effect; nearly all actives have a fitted effect of over 50% in size)
In short: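 HEK 293T FXR-bla cells, 5 h pre-incubation; compound + CDCA 50 uM final, 16 h, 37 C; beta-lactamase FRET read first, then CellTiter-Glo luminescence, 30 min RT.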

[5] = qHTS assay to identify small molecule agonists of the vitamin D receptor (VDR) signaling pathway - cell viability counter screen (AID 743224; active = well fitted curve in the direction sought with a large enough effect in the repeat runs; an effect the other way counts as inactive or inconclusive; also: series mostly up to about 63 µM; % is scaled to controls: 0 for no effect and ±100 for the full control effect; nearly all actives have a fitted effect of over 50% in size)
In short: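 VDR-bla cell line, quantitative HTS format; 16 h compound incubation (37C, 5% CO2); ATP-based CellTiter-Glo luminescence measured in the reporter assay wells.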

[6] = qHTS assay to identify small molecule antagonists of the vitamin D receptor (VDR) signaling pathway - cell viability counter screen (AID 743225; active = well fitted curve in the direction sought with a large enough effect in the repeat runs; an effect the other way counts as inactive or inconclusive; also: % is scaled to controls: 0 for no effect and ±100 for the full control effect; nearly all actives have a fitted effect of over 50% in size)
In short: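 Viability counter screen run in the same wells as the beta-lactamase reporter assay: HEK 293T VDR-UAS-bla cells, 16 h compound exposure at 37C with 3 nM (final) 1-alpha,25-dihydroxyvitamin D3. CellTiter-Glo luminescence, 30 min, room temperature.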

[7] = qHTS assay to identify small molecule agonists of the NFkB signaling pathway - cell viability counter screen (AID 1159515); also: series mostly up to about 61 µM; % is scaled to controls: 0 for no effect and ±100 for the full control effect; nearly all actives have a fitted effect of over 55% in size
In short: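 Viability in NFkB-bla ME-180 cells was measured by CellTiter-Glo luminescence, 30 min room temperature, in wells already treated 5 hr with compounds and read for reporter FRET.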

[8] = qHTS assay to identify small molecule agonists of the endoplasmic reticulum stress response signaling pathway (AID 1159516; active = well fitted activation curve with a large enough effect in the signal ratio in the repeat runs, not every such curve was filed as active; the % refers to the signal ratio; also: % is scaled to controls: 0 for no effect and ±100 for the full control effect)
In short: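 ER stress element reporter (bla) in HeLa. 1,500 cells/well, overnight attachment; 5 hr compound; 2 hr RT substrate; dual-emission fluorescence.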

[9] = qHTS assay to identify small molecule agonists of the endoplasmic reticulum stress response signaling pathway - cell viability counter screen (AID 1159517);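 also: HeLa cells carrying an ER stress response element beta-lactamase reporter; series mostly up to about 61 µM; % is scaled to controls: 0 for no effect and ±100 for the full control effect; nearly all actives have a fitted effect of over 50% in size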
In short: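 HeLa cells carrying an ESRE-driven beta-lactamase reporter receive compound for 5 hr at 37 C. Cell viability is then gauged with CellTiter-Glo by luminescence, 30 min at room temperature.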

[10] = qHTS assay to identify small molecule antagonists of the retinoid-related orphan receptor gamma (ROR-gamma) signaling pathway - cell viability counter screen (AID 1159520; active = well fitted curve in the direction sought with a large enough effect in the repeat runs; an effect the other way counts as inactive or inconclusive)
In short: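 Cytotoxicity was read from cellular ATP (CellTiter-Glo luminescence) after 16 hr at 37 C with 1 uM doxycycline induction. The inducer was added 2 hr after compound transfer to Tet-on ROR gamma CHO cells.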

[11] = target: Nuclear receptor ROR-gamma (Homo sapiens) (UniProt P51449); assay: qHTS assay to identify small molecule antagonists of the retinoid-related orphan receptor gamma (ROR-gamma) signaling pathway (AID 1159521; active = well fitted curve in the direction sought with a large enough effect in the repeat runs; an effect the other way counts as inactive or inconclusive)
In short: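 Luminescence readout (ONE-Glo, 30 min RT) after 16 h doxycycline induction; loss of signal scored as antagonism. CHO cells with TET-inducible RORγ and RORE-LUC reporter; compounds added 2 h before 1 uM final doxycycline.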

[12] = qHTS assay to identify small molecule agonists of the AP-1 signaling pathway - cell viability counter screen (AID 1159525); also: nearly all actives have a fitted effect of over 55% in size
In short: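 Luminescent ATP readout (Cell Titer Glo, 30 min RT), normalised to DMSO and tetra n-octyl ammonium bromide controls. Cells were ME-180 AP-1-bla in 0.5% dialyzed FBS Opti-MEM, with a 5 h, 37 °C compound exposure.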

[13] = qHTS assay to identify small molecule agonists of the AP-1 signaling pathway (AID 1159526); also: % is scaled to controls: 0 for no effect and ±100 for the full control effect
[14] = target: Peroxisome proliferator-activated receptor delta (Homo sapiens) (UniProt Q03181); assay: qHTS assay to identify small molecule agonists of the peroxisome proliferator-activated receptor delta (PPARd) signaling pathway (AID 743212); also: % is scaled to controls: 0 for no effect and ±100 for the full control effect
In short: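 HEK293H PPARd-bla cells; 5 h preincubation 37 C/5% CO2; compound (DMSO) 37 C; LiveBLAzer B/G FRET substrate 2 h RT; fluorescence intensity.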

[15] = qHTS assay to identify small molecule antagonists of the peroxisome proliferator-activated receptor delta (PPARd) signaling pathway - cell viability counter screen (AID 743213; active = well fitted curve in the direction sought with a large enough effect in the repeat runs; an effect the other way counts as inactive or inconclusive)
In short: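 Cytotoxicity counter screen: CellTiter-Glo luminescence read 30 min after addition, in the same wells as the reporter assay. There, PPARd UAS-bla HEK293H cells (3000/well) were treated 17 h at 37 C with compound and 300 nM L165041.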

[16] = target: Peroxisome proliferator-activated receptor delta (Homo sapiens) (UniProt Q03181); assay: qHTS assay to identify small molecule antagonists of the peroxisome proliferator-activated receptor delta (PPARd) signaling pathway (AID 743215; active = well fitted inhibition curve with a large enough effect in the signal ratio in the repeat runs, not every such curve was filed as active; the % refers to the signal ratio)
In short: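 Antagonist-mode beta-lactamase reporter screen: HEK293H cells with UAS-bla under PPARd control, stimulated by 300 nM L165041 (final) alongside test compound for 17 h at 37 C, then FRET fluorescence after 2 h substrate incubation.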

[17] = target: Vitamin D3 receptor (Homo sapiens) (UniProt P11473); assay: qHTS assay to identify small molecule agonists of the vitamin D receptor (VDR) signaling pathway (AID 743222); also: % is scaled to controls: 0 for no effect and ±100 for the full control effect
In short: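 Agonist activity measured in VDR-bla reporter cells. Exposure 16 h, 37C, 5% CO2; detection by B/G FRET substrate, 2 h RT.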

[18] = target: Vitamin D3 receptor (Homo sapiens) (UniProt P11473); assay: qHTS assay to identify small molecule antagonists of the vitamin D receptor (VDR) signaling pathway (AID 743223; active = well fitted inhibition curve with a large enough effect in the signal ratio in the repeat runs, not every such curve was filed as active; the % refers to the signal ratio; also: % is scaled to controls: 0 for no effect and ±100 for the full control effect)
In short: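 Beta-lactamase reporter read-out: FRET substrate fluorescence after 2 h at room temperature, following 16 h exposure of VDR-bla cells to test compound plus 3 nM (final) 1alpha,25-dihydroxyvitamin D3 agonist at 37C.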

[19] = target: Retinoic acid receptor RXR-alpha (Homo sapiens) (UniProt P19793); assay: qHTS assay to identify small molecule agonists of the RXR signaling pathway (AID 1159527); also: % is scaled to controls: 0 for no effect and ±100 for the full control effect; nearly all actives have a fitted effect of over 35% in size
In short: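 Agonist mode; 9-cis retinoic acid positive control. HEK 293T UAS-bla reporter cells, 2% charcoal-stripped FBS, 16 hr compound exposure at 37 C/5% CO2. LiveBLAzer B/G FRET substrate 2 hr RT; ex 405, em 460/530 nm.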

[20] = qHTS assay to identify small molecule agonists of the RXR signaling pathway - cell viability counter screen (AID 1159529; active = well fitted curve in the direction sought with a large enough effect in the repeat runs; an effect the other way counts as inactive or inconclusive)
In short: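 Luminescence from CellTiter-Glo (30 min, RT) measured viability in the same wells as the beta-lactamase reporter readout. Cells: GeneBLAzer RXR-alpha HEK 293T, 2% charcoal-stripped FBS. Compound exposure 16 hr, 37 C.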

Chain of Vitamin D3 receptor (Homo sapiens) (P11473 whole entry, looked up): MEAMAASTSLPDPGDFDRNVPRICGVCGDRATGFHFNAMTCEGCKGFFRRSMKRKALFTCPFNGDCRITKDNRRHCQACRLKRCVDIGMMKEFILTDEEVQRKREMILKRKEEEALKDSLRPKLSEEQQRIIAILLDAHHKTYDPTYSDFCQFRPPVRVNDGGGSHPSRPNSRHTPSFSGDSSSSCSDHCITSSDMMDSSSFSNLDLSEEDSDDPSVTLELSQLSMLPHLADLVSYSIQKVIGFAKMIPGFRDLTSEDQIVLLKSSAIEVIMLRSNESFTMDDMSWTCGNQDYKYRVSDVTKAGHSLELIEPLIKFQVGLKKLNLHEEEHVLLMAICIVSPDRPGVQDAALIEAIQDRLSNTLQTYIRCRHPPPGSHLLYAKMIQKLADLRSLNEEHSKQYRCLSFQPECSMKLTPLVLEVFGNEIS
Chain of Retinoic acid receptor RXR-alpha (Homo sapiens) (P19793 whole entry, looked up): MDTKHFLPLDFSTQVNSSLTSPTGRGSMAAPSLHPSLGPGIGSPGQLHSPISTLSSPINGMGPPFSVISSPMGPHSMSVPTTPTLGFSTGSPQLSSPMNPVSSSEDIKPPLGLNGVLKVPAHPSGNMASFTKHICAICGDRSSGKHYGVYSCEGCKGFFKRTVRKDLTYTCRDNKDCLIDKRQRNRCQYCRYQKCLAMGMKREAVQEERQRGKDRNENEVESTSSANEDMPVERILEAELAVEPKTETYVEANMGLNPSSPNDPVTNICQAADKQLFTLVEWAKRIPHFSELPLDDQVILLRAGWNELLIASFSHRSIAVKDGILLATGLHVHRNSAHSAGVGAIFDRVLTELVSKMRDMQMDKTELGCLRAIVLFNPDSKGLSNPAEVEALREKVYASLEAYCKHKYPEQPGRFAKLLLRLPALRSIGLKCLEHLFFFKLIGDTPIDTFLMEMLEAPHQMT
Chain of Peroxisome proliferator-activated receptor delta (Homo sapiens) (Q03181 whole entry, looked up): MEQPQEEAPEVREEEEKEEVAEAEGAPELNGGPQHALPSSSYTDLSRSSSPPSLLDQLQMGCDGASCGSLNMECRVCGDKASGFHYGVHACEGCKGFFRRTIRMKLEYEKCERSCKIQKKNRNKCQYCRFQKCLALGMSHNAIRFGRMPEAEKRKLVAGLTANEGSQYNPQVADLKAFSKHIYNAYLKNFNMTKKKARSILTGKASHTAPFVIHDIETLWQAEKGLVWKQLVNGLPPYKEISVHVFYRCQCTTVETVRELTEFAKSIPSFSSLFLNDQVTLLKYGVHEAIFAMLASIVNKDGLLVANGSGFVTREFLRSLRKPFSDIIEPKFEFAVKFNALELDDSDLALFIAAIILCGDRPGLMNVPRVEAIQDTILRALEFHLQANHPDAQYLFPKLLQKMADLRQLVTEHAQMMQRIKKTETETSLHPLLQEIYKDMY
Chain of Bile acid receptor (Homo sapiens) (Q96RI1 whole entry, looked up): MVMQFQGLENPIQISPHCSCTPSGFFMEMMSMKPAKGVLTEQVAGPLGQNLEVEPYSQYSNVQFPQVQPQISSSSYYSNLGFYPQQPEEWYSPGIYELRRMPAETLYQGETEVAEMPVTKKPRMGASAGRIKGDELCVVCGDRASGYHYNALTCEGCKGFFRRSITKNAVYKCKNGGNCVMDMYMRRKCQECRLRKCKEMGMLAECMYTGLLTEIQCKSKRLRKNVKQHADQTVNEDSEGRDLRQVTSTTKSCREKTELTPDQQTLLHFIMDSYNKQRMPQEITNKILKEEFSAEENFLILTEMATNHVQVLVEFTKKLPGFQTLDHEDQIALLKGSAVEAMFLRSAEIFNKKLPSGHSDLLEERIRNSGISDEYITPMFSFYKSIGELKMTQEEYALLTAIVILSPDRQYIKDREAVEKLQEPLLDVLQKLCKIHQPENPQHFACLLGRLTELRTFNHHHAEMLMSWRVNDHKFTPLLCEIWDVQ

CNC(=O)Nc1ccc(Cl)c(Cl)c1
inactive: outcome [1] | outcome [2] | outcome [3] | outcome [4] | outcome [5] | outcome [6] | outcome [7] | outcome [8] | outcome [9] | outcome [10] | Potency [11] | outcome [12] | outcome [13]

CCCCN1C=CN(C)C1
inactive: outcome [14] | outcome [15] | outcome [16] | outcome [2] | outcome [17] | outcome [18] | outcome [6] | outcome [7] | outcome [8] | outcome [9] | activity change, negative = inhibition [11] 11.4% [at 19 µM] | viability change, negative = cytotoxic [12] 3.01% [at 15.8 µM] | activation [13] -8.87% [at 15.8 µM] | activation [19] 3.97% [at 15.8 µM] | activity change, negative = cytotoxicity [20] -11.3% [at 15.8 µM]

O=S(=O)(O)c1cccc2c(S(=O)(=O)O)cccc12
inactive: outcome [4] | outcome [17] | outcome [18] | outcome [5] | outcome [6] | outcome [7] | outcome [8] | outcome [9] | outcome [10] | Potency [11] | outcome [12] | outcome [13]

NS(=O)(=O)Cc1noc2ccccc12
inactive: outcome [15] | outcome [1] | outcome [2] | outcome [3] | outcome [4] | outcome [5] | outcome [6] | outcome [7] | outcome [8] | outcome [9] | outcome [10] | Potency [11] | outcome [12] | outcome [13]

C=CCCCCCCCCC(=O)OCC
inactive: outcome [14] | outcome [15] | outcome [4] | outcome [17] | outcome [5] | outcome [6] | outcome [7] | outcome [8] | outcome [9] | Potency [11] | outcome [12] | outcome [13] | Potency [20]

CC(C)(CCC(=O)O)C(=O)O
inactive: outcome [15] | outcome [4] | outcome [17] | outcome [18] | outcome [5] | outcome [6] | outcome [7] | outcome [8] | outcome [9] | Potency [11] | outcome [12] | outcome [13] | Potency [19] | Potency [20]

O=C(c1ccccc1)C1(O)CCCCC1
inactive: outcome [14] | outcome [15] | outcome [2] | outcome [4] | outcome [17] | outcome [18] | outcome [5] | outcome [6] | outcome [7] | outcome [8] | outcome [9] | Potency [11] | outcome [12] | outcome [13] | Potency [19] | Potency [20]

Cc1c(N)c(=O)n(-c2ccccc2)n1C
inactive: outcome [15] | outcome [2] | outcome [4] | outcome [17] | outcome [5] | outcome [6] | outcome [7] | outcome [8] | outcome [9] | Potency [11] | outcome [12] | outcome [13] | Potency [19] | Potency [20]
